These results are taken from PubChem BioAssay AID1851 (National Center for Advancing Translational Sciences (NCATS), 2009).

One may read the AC50 as the concentration at which the activity in the assay is half-maximal.

Out of some 16,000 compounds screened, about 5,100 (32%) were called active. Another 25% or so got no clear call; they are omitted. Some of the results follow. Values without a mark were called inactive. The call rests on the fitted dose curve; in most records, active means well fitted curve in the direction sought with a large enough effect; inconclusive means small, poorly fitted or top-dose-only effect, or effect the other way; inactive means no such curve, though single readings can be large or run the other way.
On the % scale 0 is the no-effect control and ±100 the full control effect.

Sequence of Cytochrome P450 3A4 (Homo sapiens) (P08684 whole entry, looked up): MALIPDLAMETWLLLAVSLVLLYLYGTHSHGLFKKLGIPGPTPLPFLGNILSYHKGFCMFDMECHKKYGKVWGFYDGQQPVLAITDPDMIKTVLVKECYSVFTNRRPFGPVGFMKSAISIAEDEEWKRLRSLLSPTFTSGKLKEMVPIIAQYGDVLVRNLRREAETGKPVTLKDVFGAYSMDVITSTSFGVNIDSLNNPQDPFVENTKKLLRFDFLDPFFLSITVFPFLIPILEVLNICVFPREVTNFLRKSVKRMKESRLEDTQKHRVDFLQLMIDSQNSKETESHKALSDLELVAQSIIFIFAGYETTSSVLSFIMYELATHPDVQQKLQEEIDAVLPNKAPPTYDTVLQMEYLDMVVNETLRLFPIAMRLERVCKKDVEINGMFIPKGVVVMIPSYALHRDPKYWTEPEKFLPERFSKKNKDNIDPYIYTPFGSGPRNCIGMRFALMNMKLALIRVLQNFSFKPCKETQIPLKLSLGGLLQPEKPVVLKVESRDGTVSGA

The test concerns the target Cytochrome P450 3A4 (Homo sapiens) (UniProt P08684). Put plainly: Cytochrome panel assay with activity outcomes. Conditions: recombinant CYP, pro-luciferin dealkylation, luminescence, p450-cyp3a4; series mostly up to 57.1 µM; activity, negative = inhibition: at the top concentration.
With `CCN(CC)S(=O)(=O)c1cccc2c(N(C)C)cccc12`, the “activity, negative = inhibition” value is -22.7%.
Regarding `Cc1noc(C)c1-c1cc(Nc2ccccc2)ncn1`, the “activity, negative = inhibition” value is -41.5%.
On to `COc1ccc2nc(C)cc(SCC(=O)NNC(=O)COc3ccccc3)c2c1`, for which the AC50 was 2.82 µM (active).
On to `O=C(Oc1cccc(Br)c1)c1cccnc1`, for which the “activity, negative = inhibition” value was -29.3%.
Regarding `O=C(c1cccc(F)c1)N1CCC2(CC1)CN(Cc1ccccc1)C2`, the “activity, negative = inhibition” value is -11.9%.
With `Cc1ccc(S(=O)(=O)/N=C(/Nc2c(C)n(C)n(-c3ccccc3)c2=O)c2ccc(Cl)cc2)cc1`, the AC50 is 3.16 µM (active).
On to `Cc1ccc(Cn2nc(C)c(NC(=O)c3cc(-c4ccco4)on3)c2C)cc1`, for which the concentration at half-maximal activity (AC50) is 2.24 µM (active).
On to `N#CCCn1nnc2ccccc21`, for which the “activity, negative = inhibition” value is -10.8%.
On to `CC1=N/C(=C\c2ccc([N+](=O)[O-])cc2)C(=O)N1c1ccc(Cl)cc1`, for which the “activity, negative = inhibition” value was 15.2%.
`Nc1[nH]n2c(=O)c3c(nc2c1N=Nc1ccccc1)CCCC3`: the AC50 was 5.01 µM (active).
Take `CCOc1ccc(C(=O)O)cc1OC`: the “activity, negative = inhibition” value is -28.9%.
As for `c1ccc2c(Nc3ccncc3)nc(-c3ccoc3)nc2c1`, the AC50 is 1.26 µM (active).
The same measure, in the same setting: with `Cc1sc2nc(SCC(=O)C(C)(C)C)n(Cc3ccco3)c(=O)c2c1C` the figure was 11.2 µM (active).
With `Cc1cc(=O)oc(C)c1C(=O)NCc1ccccc1`, the activity, negative = inhibition was 0.149% [at 2.29 µM].
With `COC(=O)C/C=C\[C@@H](C)[C@@H](/C=N\OC[C@@H]1O[C@H](c2ccccc2)C=C[C@@H]1Oc1ccc(OC)cc1)OC`, the AC50 was 3.16 µM (active).
Consider `CCn1c(CCNC(=O)c2ccc(Cl)cc2Cl)n[nH]c1=S`, for which the half-maximal activity concentration (AC50) is 14.1 µM (active).
Consider `C/C(=N\OC(=O)NC1CCCCC1)c1sc(-c2ccccc2)nc1C`, for which the AC50 was 15.8 µM (active).
Consider `COc1ccc(/C=N/NC(=O)CCCOc2ccc(Cl)cc2Cl)cc1[N+](=O)[O-]`, for which the AC50 is 14.1 µM (active).
On to `COc1ccc(-c2cnnn2-c2ccc(NC(=O)c3ccco3)cc2)cc1OC`, for which the AC50 was 1 µM (active).
Regarding `COc1ccc(-n2c(=O)c(-c3ccc(Cl)cc3)nc3cnc(N4CCNCC4)nc32)cc1`, the “activity, negative = inhibition” value was -1.14%.
For the compound `N#C/C(=C\c1ccc(O)c(O)c1)C(=O)c1ccc(O)c(O)c1`, the AC50 is 15.8 µM (active).
Take `CC(=O)NCCC(=O)Nc1sc2c(c1-c1nc3ccccc3[nH]1)CCCC2`: the half-maximal activity concentration (AC50) is 12.6 µM (active).
On to `CSc1c(-c2ccccc2)nc2ccc(Cl)cc2c1C(=O)O`, for which the “activity, negative = inhibition” value is 7.66%.
Regarding `O=c1ccc(NS(=O)(=O)c2ccccc2)cn1Cc1ccc(Cl)c(Cl)c1`, the AC50 is 6.31 µM (active).
The same measure, in the same setting: with `Cc1cccc(NC(=O)Cn2c(=O)n3nc(CCn4nc(C)cc4C)nc3c3ccccc32)c1` the figure was 5.01 µM (active); with `Cc1ccc2c(c1)nnn2C1CCN(S(=O)(=O)c2ccc(C(=O)N3C(C)CCCC3C)cc2)CC1` (configuration not stated), 1.41 µM (active).
Turning to `COc1ccc(CNc2cc(-c3ccoc3)ncn2)c(OC)c1`, the AC50 is 15.8 µM (active).
Take `O=C(c1cc(C(F)(F)F)cc(C(F)(F)F)c1)N1CCC2(CC1)CN(c1ncccn1)C2`: the “activity, negative = inhibition” value is -23.6%.
`O=C(Nc1ccc2c(c1)OCCO2)c1cccc2nc3ccccc3nc12`: the AC50 was 11.2 µM (active).
Turning to `CC(=O)c1c(O)c(C)c(-c2ccccc2)n(-c2ccccc2)c1=O`, the “activity, negative = inhibition” value is -3.08%.
As for `COCCNC(=O)C1CC(c2cccc(OC)c2)=NO1` (configuration not stated), the “activity, negative = inhibition” value was -28.1%.
For the compound `CN(C)CCO[C@@H](c1ccc(Cl)cc1)c1ccccn1`, the activity, negative = inhibition is 2.09% [at 25.6 µM].
Consider `O=C1Cc2c([nH]c3ccc(Br)cc23)-c2ccccc2N1`, for which the AC50 was 12.6 µM (active).
On the same count and under the same terms, to `Cc1oc(-c2ccccc2)cc1C(=O)Nc1ccc(N(C)C)cc1` belongs 17.8 µM (active).
`CCCCc1c2ccccc2nc2[nH]c3ccccc3c12`: the concentration at half-maximal activity (AC50) was 15.8 µM (active).
Turning to `NCCNCC1CCNCC1`, the “activity, negative = inhibition” value is -29.4% [at 11.4 µM].
`CCOC(=O)C(C)CC(C)C(=O)N1CCOCCN(C(=O)C(C)CC(C)C(=O)OCC)CCOCC1` (configuration not stated): the AC50 is 11.2 µM (active).
Regarding `Cn1c(=O)c(-c2ccc(Cl)cc2)nc2cnc(Nc3ccccc3)nc21`, the “activity, negative = inhibition” value is -6.47%.
For the compound `N#C/C(=C/c1cccc(C(F)(F)F)c1)c1nc(CCN2C(=O)c3ccccc3C2=O)cs1`, the AC50 is 5.01 µM (active).
Turning to `Cc1cc(=O)[nH]c2ccccc12`, the “activity, negative = inhibition” value was -3.24%.
Same read-out and setting: to `NS(=O)(=O)c1ccc(N=Nc2c(O)c(C(=O)O)cc3ccccc23)cc1` belongs -2.48% [at 11.4 µM]; to `CN(C)C(=O)c1ccc(-n2nc(C(F)(F)F)c3c2CCCC3)cc1`, 5.72% [at 2.29 µM].
As for `Cc1cc(C)c2c(SCc3ccc(Cl)cc3Cl)nc(N)nc2n1`, the activity, negative = inhibition was 19.4% [at 11.4 µM].
Take `Cc1cc(C)n(C(=O)CCCCCCCCC(=O)n2nc(C)cc2C)n1`: the AC50 was 4.47 µM (active).
As for `COc1cccc(C(=O)N(Cc2ccccc2)Cc2cc3cc4c(cc3[nH]c2=O)OCCO4)c1`, the AC50 is 3.98 µM (active).
Regarding `CNc1nc(-c2cccc(NS(C)(=O)=O)c2)nc2ccccc12`, the half-maximal activity concentration (AC50) is 10 µM (active).
Consider `CCSc1nnc(NC(=O)COc2ccc3ccccc3c2)s1`, for which the activity, negative = inhibition was -4.8% [at 2.29 µM].
On to `CN1CCN(c2ncc3nc(-c4cccs4)c(=O)n(-c4ccccc4)c3n2)CC1`, for which the AC50 was 31.6 µM (active).
Consider `O=c1c2ccccc2ncn1CCCSc1ccccc1`, for which the “activity, negative = inhibition” value was -8.34%.
Take `O=[N+]([O-])c1ccc(-c2cnc(SCc3ccccc3Cl)[nH]2)cc1`: the AC50 was 14.1 µM (active).
In the case of `CC(C)CCn1nnnc1C(c1ccc(F)cc1)N1CCN(C(=O)c2ccco2)CC1` (configuration not stated), the AC50 was 7.94 µM (active).
For the compound `O=C(c1ccccc1)c1nn(-c2ccccc2)c(=O)cc1C(F)(F)F`, the “activity, negative = inhibition” value is 32.3%.
For `Cc1ccc2[nH]c(-c3ccccc3)c(CN(C)C)c(=O)c2c1`, the activity, negative = inhibition was 9.06% [at 2.29 µM].
As to `COCCn1c(=O)c(-c2ccc(OC)cc2)nc2cnc(N3CCNCC3)nc21`, the AC50 was 15.8 µM (active).
With `Cc1cnc(CNc2ccnc(-c3ccccc3C(F)(F)F)n2)cn1`, the “activity, negative = inhibition” value is -6.93%.
Still for that read-out and setting: to `NC(=O)[C@@H]1CCCN1Cc1ccc2c(c1)OCO2` belongs -37.8% [at 11.4 µM]; to `Cc1ccc(S(N)(=O)=O)cc1NC(=O)/C=C/c1cccs1`, -17.8%.
For `O=C(O)c1ccc(Sc2nnnn2-c2ccccc2)c([N+](=O)[O-])c1`, the activity, negative = inhibition is -2.88% [at 11.4 µM].
As for `CCCSc1cc(N2CCCC2)nc(-c2ccccc2)n1`, the “activity, negative = inhibition” value was -13.5%.
On to `Cc1ccc2nc(-c3ccc(NC(=O)Cc4cccs4)cc3)[nH]c2c1`, for which the activity, negative = inhibition is -7.46% [at 2.29 µM].
Consider `O=C(Cc1cccs1)N/N=C/C(Br)=C/c1ccccc1`, for which the “activity, negative = inhibition” value is -21.3%.
Regarding `N#Cc1ccccc1NC(=O)Nc1cccs1`, the “activity, negative = inhibition” value is -12.3%.
With `CC1CCCC(C)N1CC(O)COCC1COc2ccccc2O1` (configuration not stated), the “activity, negative = inhibition” value was 7.88%.
For `Cc1ccc(C(=O)N/N=C/c2ccc(S(=O)(=O)O)o2)c(Cl)c1`, the “activity, negative = inhibition” value is 8.51%.
On the same count and under the same terms, to `CC(=O)c1ccc(NC(=O)C2CC(c3ccc(F)cc3)=NO2)cc1` (configuration not stated) belongs -15.6%.
On to `N#C/C(=C/N1CCOCC1)c1ccccc1`, for which the “activity, negative = inhibition” value was 2.4%.
Same read-out and setting: with `CN(C)CCNC(=O)C(C(=O)c1ccc(F)cc1)n1ccccc1=O` (configuration not stated) the figure was 3.86%.
Turning to `O=C(O)CCC(=O)Nc1ccc(C(=O)N2CCCCC2)cc1`, the “activity, negative = inhibition” value is -1.59%.
In the case of `N#[N+]c1ccc(Nc2ccccc2)cc1`, the activity, negative = inhibition is -10.9% [at 11.4 µM].
`CN1[C@@H]2CC[C@H]1CC(OC(c1ccccc1)c1ccccc1)C2` (some centres not stated): the AC50 entry was “inactive”.
Take `CCn1c(CCNC(=O)c2ccccc2Cl)n[nH]c1=S`: the AC50 entry was “inactive”.
On to `COc1ccc(CCN(C)CCC(=O)Nc2c(C)cc(C)cc2C)cc1OC`, for which the half-maximal activity concentration (AC50) was 7.94 µM (active).
On to `O=C(O)[C@@H]1[C@@H](C(=O)Nc2ncccn2)[C@@H]2C=C[C@@H]1O2`, for which the activity, negative = inhibition was -13% [at 11.4 µM].
`COC(=O)N1CCC2(CC1)CCN(c1ccncc1)CC2`: the AC50 result is “inactive”.
In the case of `Cc1ccccc1OCCNC(=S)Nc1ccccc1`, the AC50 was 12.6 µM (active).
Regarding `CC(C)CO[C@H](c1ccc2c(c1)OCO2)[C@H](C)Br`, the AC50 is 3.16 µM (active).
Take `O=C(Nc1ccn(Cc2ccccc2F)n1)c1ccc(COc2cc(Cl)ccc2Cl)o1`: the AC50 is 0.891 µM (active).
In the case of `C=CCSc1ncccc1C(=O)NCc1ccc(C)cc1`, the AC50 was 11.2 µM (active).
With `O=c1c(-c2nc3ccccc3s2)cccn1Cc1ccc(Cl)cc1`, the AC50 was 14.1 µM (active).
Consider `CCOc1ccc(N(CC(=O)NCc2ccc(OC)cc2)S(=O)(=O)c2c(C)noc2C)cc1`, for which the AC50 is 0.631 µM (active).
Regarding `Cc1[nH]nc2nc(SCC(=O)NCC3CCCO3)n(-c3ccc(Br)cc3)c(=N)c12` (configuration not stated), the AC50 was 11.2 µM (active).
As for `O=C(O)[C@H]1CCCC[C@@H]1C(=O)Nc1nc2ccccc2[nH]1`, the activity, negative = inhibition was -6.18% [at 11.4 µM].
Take `c1cncc(CNc2ncn[nH]2)c1`: the activity, negative = inhibition was -14.4% [at 11.4 µM].
As for `CN(C)c1ncc2nc(CCc3ccccc3)c(=O)n(Cc3cccs3)c2n1`, the AC50 is 10 µM (active).
For `N#C[C@H]1CN[C@H](N)N[C@@H]1N`, the activity, negative = inhibition is -6.92% [at 11.4 µM].
Regarding `CCCC[C@@H]1C[C@H]1C(NC(=O)c1cccs1)c1ccc(Cl)cc1` (some centres not stated), the AC50 was 5.01 µM (active).
For `Cn1sc(NC(=O)c2ccccc2Cl)nc1=O`, the “activity, negative = inhibition” value is -14.4%.
As to `Cc1nc2nc(-c3ccc(Cl)cc3)nn2c(C)c1Cl`, the “activity, negative = inhibition” value is 24.5%.
`O=C(Cn1cnc2ccccc2c1=O)Nc1nnc(SCc2ccccc2)s1`: the “activity, negative = inhibition” value is -5.34%.
`Fc1ccc(Cn2c(SCc3ccc(F)c(F)c3)nnc2C(F)(F)F)cc1`: the AC50 is 15.8 µM (active).
Turning to `COc1ccc2c(c1)Cc1sc(NC(=O)c3ccco3)nc1-2`, the AC50 is 11.2 µM (active).
`CN(C)c1ccc(/C=C2/C(=O)N(c3ccc([N+](=O)[O-])cc3)N=C2N2CCOCC2)cc1`: the “activity, negative = inhibition” value was -29%.
Regarding `c1cncc(CNCc2cccnc2)c1`, the activity, negative = inhibition is -27.6% [at 11.4 µM].
In the case of `CN(C)c1ccc(-c2nccc(NCc3ccccc3)n2)cc1`, the AC50 is 7.94 µM (active).
In the case of `O=C(O)CCCc1ccc2ccccc2c1`, the activity, negative = inhibition was -5.59% [at 11.4 µM].
Still for that read-out and setting: with `CN1CCN(c2cc(-c3ccc(N(C)C)cc3)ncn2)CC1` the figure was -24.7%.
As for `CC(C)NC(=O)c1ccc2c(=O)n(Cc3ccco3)c(=S)[nH]c2c1`, the “activity, negative = inhibition” value is -26%.
